Sampled rows, rich in hits. Any-hit rate of the full collection: about 3.8%.
NTMT1 inh: NTMT1 methyltransferase inhibition; NTMT1 MTase-Glo SAH luminescence, purified enzyme; Potency, µM (titrated, usually from 114 µM), without a hit: at the top dose activity change, negative = inhibition, most hits filed as inhibitors; 59,000 tested, 2.5% active; AID 1645870;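 further: potency means the concentration at half of the fitted maximal effect; plate controls were DMSO vehicle for no effect and no enzyme for full effect; nearly all actives have a fitted effect of over 65% in size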
Target sequence (Q9BV86 whole entry, looked up): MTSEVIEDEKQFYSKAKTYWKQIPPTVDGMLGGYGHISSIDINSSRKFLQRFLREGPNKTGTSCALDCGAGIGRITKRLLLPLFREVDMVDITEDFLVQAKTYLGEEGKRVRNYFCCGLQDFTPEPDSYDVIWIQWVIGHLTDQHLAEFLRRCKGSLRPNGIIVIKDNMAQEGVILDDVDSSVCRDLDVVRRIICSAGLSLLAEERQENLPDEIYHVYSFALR
DRV1 agonist: GPR32 (DRV1) agonism, beta-arrestin recruitment | O75388 | CHO-K1 GPR32 beta-arrestin PathHunter luminescence, 90 min; zero percent set by DMSO-only wells | AID 1346428 | 48,000 tested, 2.5% active | activation, % at 76.9 µM;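 active means activation of at least 60% and not above a set upper limit, about 1 call in 100 departs from these limits; inconclusive means activation of 40% to 60%, or above that upper limit; inactive means activation under 40%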; further: 0% is about no effect
Target sequence (O75388 whole entry, looked up): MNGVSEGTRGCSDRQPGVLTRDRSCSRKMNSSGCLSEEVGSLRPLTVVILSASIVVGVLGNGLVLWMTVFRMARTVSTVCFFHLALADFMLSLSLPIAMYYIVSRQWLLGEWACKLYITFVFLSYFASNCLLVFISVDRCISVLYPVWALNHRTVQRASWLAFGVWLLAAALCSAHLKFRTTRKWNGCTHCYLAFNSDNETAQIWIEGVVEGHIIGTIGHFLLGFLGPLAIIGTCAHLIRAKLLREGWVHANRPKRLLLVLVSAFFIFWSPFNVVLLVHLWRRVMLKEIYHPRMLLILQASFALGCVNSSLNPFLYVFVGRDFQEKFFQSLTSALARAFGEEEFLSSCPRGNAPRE
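PathHunter beta-arrestin recruitment in CHO-K1 cells stably expressing ProLink-tagged GPR32. Cells were exposed to compound for 90 min at 37 C, then chemiluminescence was read after 1 h detection at ambient temperature; DMSO served as basal control.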
FH mod: Identification of activators of human fumarate hydratase by quantitative high-throughput screening. AID 1347055, 2019. FH coupled MDH/diaphorase resazurin fluorescence, 15 min. 54,000 tested, 0.22% active. Potency, µM (doses to about 79.9 µM), for inactives: at the top dose activity change, negative = inhibition, actives largely listed as inhibitors. Fumarate hydratase, mitochondrial (Homo sapiens), P07954; further: potency means the concentration at half of the fitted maximal effect; on the % scale 0 is the no-effect control and ±100 the full control effect; the screen sought activators but most active calls are inhibition curves; nearly all actives have a fitted effect of over 45% in size
SKOV3 invasion: blocks SKOV3ip1 adhesion and invasion in omental model; SKOV3ip1-GFP adhesion/invasion on 3D omental model, fluorescence; Potency, µM (top dose mostly 45.8 µM), for inactives: top-dose activity change, negative = inhibition, actives largely listed as inhibitors; 46,000 tested, 0.1% active; AID 1963576;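 further: potency means the concentration at half of the fitted maximal effect; plate controls were DMSO wells for no effect and tomatine positive control wells for full effect; nearly all actives have a fitted effect of over 65% in size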
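Adhesion/invasion was scored as fixed GFP-labeled SKOV3ip1 cell counts (488/509 nm), normalized to DMSO and tomatine controls. Cancer cells in serum-free medium, with four compound doses (0.36-46 umol/L), sat 2 hr at RT then 16 hr at 37 C on a 48 hr fibroblast/mesothelial/ECM culture.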
Numbers without * were called inactive; i = inactive; u = inconclusive; x = not tested or not shown; ! = not active in a repeat; [ ] = remark or other dose. Unless noted, the call rests on the fitted dose curve; in most records, active means well fitted curve in the direction sought with a large enough effect; inconclusive means small, poorly fitted or top-dose-only effect, or another doubt; inactive means no such curve, though single readings can be large; an effect the other way counts as inactive or inconclusive.

SMILES	NTMT1 inh	DRV1 agonist	FH mod	SKOV3 invasion
Fc1ccc2ncc3c(-c4ccccc4)n[nH]c3c2c1	-10.6%	-7.7	-10.7%	0.7%
Fc1cc(Nc2nc(-c3ccncc3)nc3ccccc23)ccc1C(F)(F)F	-13.5%	x	x	x
O=C(Nc1ccc(OC(F)(F)F)cc1)c1cc(-c2ccc(Cl)cc2)on1	1.8%	22.1	-12.6%	4.7%
COc1cc(OC)c(NC(=O)N2CCOc3ccc(C)cc32)cc1Cl	9.1%	-25.8	-28.9%	-5.0%
CCOc1ccc(CC(=O)NCCc2csc(-c3ccc(Cl)cc3)n2)cc1	13.0%	87.7*	-0.7%	1.3%
COc1ccccc1CNC(=O)c1ccc2nc(N3CCCCC3)sc2c1	u	6.2	-19.7%	i
CCCOC(C(=O)OC1CCN(C)CC1)(c1ccccc1)c1ccccc1	9.7%[57.5 µM]	-9.2	-0.4%[53.3 µM]	x
CCc1ccc(S(=O)(=O)Nc2ccc3oc(C)c(C(=O)OCCOC)c3c2)cc1	x	64.4*	x	-7.5%
O=C(N/N=C/c1ccccc1O)c1ccncc1	24.9%[57.5 µM]	95.9*	14.5%[53.3 µM]	x
COc1ccccc1-c1nnc(SCC(=O)c2ccc(Cl)cc2)n1-c1ccccc1	30.9%	79.5*	u	i
Cc1cccc(-n2ncc3c(NC4CCCC4)ncnc32)c1	u	114.1*	-5.4%	u
CCCn1ccc2c(OCC(=O)NCc3ccccc3Cl)cccc2c1=O	3.5%	68.8*	-39.0%	6.1%
COc1ccc(S(=O)(=O)N(CCO)c2ccccc2CN(C)C/C=C/c2ccc(Cl)cc2)cc1	12.1%	x	x	x
O=C(Cc1ccc(Cl)cc1)Nc1ccc2nn(-c3ccccc3)nc2c1	3.1%	84.5*	-2.6%	2.8%
Cc1cccc(-n2ncc3c(Nc4ccc(C)c(Cl)c4)ncnc32)c1	u	73.7*	u	i
O=C1NC(=O)C(c2cnc3ccccn23)=C1c1cn2c3c(cc(F)cc13)CN(C(=O)N1CCCCC1)CC2	27µM*!	x	-9.3%	x
Cc1c(-c2cccc(NC(=O)Cc3ccccc3)c2)nc2ncccn12	-3.5%	30.2	-7.2%	i
Cc1cc(C)c(-c2csc(-c3cc4ccccc4oc3=O)n2)cc1C	-4.5%	-4.0	-9.9%	-6.2%
O=C(NOCC(O)CO)c1ccc(F)c(F)c1Nc1ccc(I)cc1F (stereo not drawn)	-2.8%[57.5 µM]	x	0.2%	x
Cc1cc(C(C#N)c2ccc(Cl)cc2)c(Cl)cc1NC(=O)c1cc(I)cc(I)c1O (stereo not drawn)	17.8µM*!	12.1	u	x
COc1ccccc1CNC(=O)Cn1ncc2c(=O)oc3ccc(C)cc3c21	-15.8%	0.3	-7.3%	-1.5%
NC1(c2ccc(-c3nc4ccn5c(=O)[nH]nc5c4cc3-c3ccccc3)cc2)CCC1	50.1µM*!	-6.6	7.0%	-16.5%
Cc1ccccc1OCC(O)Cn1c(=N)n(CCN2CCCCC2)c2ccccc21 (stereo not drawn)	u	19.7	-0.3%	u
CCSc1ncc(Cl)c(C(=O)N(Cc2ccccc2)Cc2ccco2)n1	-7.0%	-35.0	-21.6%	i
COc1ccccc1-c1nc2c(c(SCc3ccc(F)cc3Cl)n1)Cc1c(CO)cnc(C)c1O2	-3.2%	16.0	1.4%	-3.4%
SMILES	NTMT1 inh	DRV1 agonist	FH mod	SKOV3 invasion
Cc1ccc(Cn2c(=O)n(-c3cc(C)cc(C)c3)c(=O)c3oc4ccccc4c32)cc1	1.3%	-24.3	-11.4%	-4.5%
CN(C)c1ccc(-c2nc(-c3ccccn3)no2)cc1[N+](=O)[O-]	u	75.8*	-3.1%	-3.0%
COc1ccc(-c2noc(CSc3nnc(C)n3-c3ccc(C)cc3)n2)cc1OC	-14.7%	2.0	-4.6%	i
CO[C@H]1C=CC=C(C)C(=O)NC2=CC(=O)C(NCCN(C)C)=C(C[C@@H](C)C[C@H](OC)[C@@H](O)[C@@H](C)C=C(C)[C@@H]1OC(N)=O)C2=O	27.1µM*	x	-17.6%[53.3 µM]	-6.5%
COc1cccc(NC(=O)c2c(C)oc3nc(C)nc(N4CCCC4)c23)c1	89.1µM*	-10.6	2.8%	13.8%
CC(=O)Nc1sc2c(c1-c1ccc(N(C)C)cc1)CCNC2	14.1µM*	x	x	x
COc1ccc(Nc2nc3ccc(Cl)cc3nc2-n2nc(C)cc2C)cc1	13.9%	-20.2	4.6%	u
CCCCOc1ccc(NC(=O)Cn2nnnc2-c2ccccc2F)cc1	-0.9%	-7.4	2.1%	-0.2%
Cc1sc2ncn(CC(=O)N3CCN(c4cccc(Cl)c4)CC3)c(=O)c2c1S(=O)(=O)N1CCN(c2ncccn2)CC1	7.7%	-6.1	-11.8%	67.1%
COc1ccc(CNC(=O)Cn2c(=O)oc3cc(S(=O)(=O)N4CCC(C)CC4)ccc32)cc1	6.1%	4.4	-5.0%	-0.9%
CC1=C2[N-][C@H]([C@H](CC(N)=O)[C@@]2(C)CCC(=O)NC[C@@H](C)OP(=O)([O-])O[C@H]2[C@@H](O)[C@@H](n3cnc4cc(C)c(C)cc43)O[C@@H]2CO)[C@]2(C)N=C(C(C)=C3N=C(C=C4N=C1[C@@H](CCC(N)=O)C4(C)C)[C@@H](CCC(N)=O)[C@]3(C)CC(N)=O)[C@@H](CCC(N)=O)[C@]2(C)CC(N)=O.O.[Co+2]	50.1µM*	x	x	x
O=c1c(-n2ccnn2)c[nH]n1-c1cc(N2CCOCC2)ncn1	3.03µM*!	x	x	x
N#C/C(=C\c1ccc(O)c(O)c1)C(=O)NCCc1ccccc1	x	-2.5	31.6µM*	x
CCc1ccc(-n2nnc(-c3nsc(NC(=O)c4ccccc4Cl)n3)c2C)cc1	-2.2%	104.8*	5.4%	i
Cc1cccc(C(=O)NNc2ncnc3c2cnn3-c2ccc(C)cc2C)c1	u	113.2*	-9.9%	-2.3%
N[C@@H](Cc1cc(I)c(O)c(I)c1)C(=O)O	14.1µM*	-11.7	-20.4%[53.3 µM]	x
Cn1cc(-c2cnn3c(N)c(Br)c([C@@H]4CCCNC4)nc23)cn1	35.5µM*!	x	-0.3%	x
Cc1ccc(N(C)S(=O)(=O)c2ccc3[nH]c4c(c3c2)CCCC4)cc1	-27.2%	109.3*	u	i
CCc1cccc(NC(=O)C2CCC(CNS(=O)(=O)c3ccc4c(c3)CCCC(=O)N4)CC2)c1 (stereo not drawn)	5.5%	4.5	-9.4%	70.5%
COc1ccc(-c2noc(COc3ccc(C)cc3C)n2)cc1OC	8.8%	-22.9	-11.9%	15.1%
CCCCCCCCCCCCCCCCCCNC(=O)OC1CCN(C(=O)OC[C@H](COC(=O)N(Cc2cccc[n+]2CC)C(=O)c2ccccc2OC)OC)CC1	50.1µM*	30.3	-9.8%[53.3 µM]	x
COc1ccc2cc1Oc1cc3c(cc1OC)CC[N+](C)(C)[C@H]3Cc1ccc(cc1)Oc1c(OC)c(OC)cc3c1[C@@H](C2)[N+](C)(C)CC3	12.6µM*	22.0	-6.3%[53.3 µM]	x
CN1CCN(c2nc3c(S(=O)(=O)c4ccc(Cl)cc4)nnn3c3ccsc23)CC1	79.4µM*	0.0	-9.5%	2.6%
CCOC(=O)C1CCCN(C(=O)c2cc3c(=O)n(C)c4ccccc4c3s2)C1 (stereo not drawn)	5.1%	103.3*	u	2.1%
C/C(=C\C(=O)Nc1ccccc1C(=O)O)c1ccc2ccccc2c1	28.2µM*	x	-7.0%	x
CCc1ccc(CNc2nc3nc(C)c(Cc4ccccc4)c(=O)n3[nH]2)cc1	8.1%	3.8	6.0%	0.4%
COc1ccc(NC(=O)CCn2c(=O)c3cccn3c3ccccc32)c(OC)c1	5.1%	-22.8	-20.5%	1.5%

Source: PubChem (National Center for Advancing Translational Sciences (NCATS))
